Test results taken from PubChem BioAssay (NCATS).
Several values for one entry are separate records, joined by “and”; a condition that tells them apart may be missing. Identical values can stand only once. Results filed as inconclusive are left out. Some compounds were tested as several samples or in several runs, with calls that do not always agree. Activity calls are given as the source filed them. Unless noted, calls come from the whole dose curve; as a rule, active = well fitted curve in the direction sought with a large enough effect; inconclusive = small, poorly fitted or top-dose-only effect, or another doubt; inactive = no such curve, though single readings can be large; an effect the other way counts as inactive or inconclusive.

Legend:
[1] = Drug repurposing screens with cells derived from glioblastoma tumor samples (AID 1345199); settings: GBM patient neurospheres viability, ATP luminescence, 48 h; note: nearly all actives have a fitted effect of over 40% in size; note: potency is the fitted concentration of half-maximal effect; for activity, negative = cell killing: % is set by controls: 0 for no effect and ±100 for the full control effect
How it was run: (§1)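 Primary testing used CD133+ neurospheres from four GBM patients, seven concentrations, 48 h exposure and ATP-based viability; confirmation added three slower-growing patient lines.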

WaGa = test: qHTS assay to identify novel small-molecules to repurpose for Merkel cell carcinoma treatment (AID 1296009); settings: MCC and control cell lines, CellTiter-Glo viability, 72 h; series mostly up to 46 µM; note: nearly all actives have a fitted effect of over 60% in size; note: potency is the fitted concentration of half-maximal effect
How it was run: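 Luminescence from CellTiter-Glo, read 10 min after addition at room temperature, reported viability following a 72 hr, 37 degree celsius treatment with NPC or MIPE compounds in titration; values normalized to plate controls.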

C33A = test: Primary qHTS to identify gynecologic anti-cancer compounds using libraries of approved drugs and bioactive compounds (AID 1345084); settings: Gynecologic cancer cell panel viability, ATPlite luminescence, 48 h; series mostly up to 57.5 µM; note: nearly all actives have a fitted effect of over 55% in size; note: potency is the fitted concentration of half-maximal effect
How it was run: (§2)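 48 h compound exposure at 37 C, 5% CO2; five-point qHTS. ATPlite luminescence readout of cell ATP.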

CAOV3 = test: as above; settings: Gynecologic cancer cell panel viability, ATPlite luminescence, 48 h; series mostly up to 57.5 µM
How it was run: as §2

Es-2 = test: as above; settings: Gynecologic cancer cell panel viability, ATPlite luminescence, 48 h; series mostly up to 57.5 µM
How it was run: as §2

Hek293T = test: as above; settings: Gynecologic cancer cell panel viability, ATPlite luminescence, 48 h, control line for the selectivity index; series mostly up to 57.5 µM
How it was run: as §2

JEG-3 = test: as above; settings: Gynecologic cancer cell panel viability, ATPlite luminescence, 48 h; series mostly up to 57.5 µM
How it was run: as §2

OV90 = test: as above; settings: Gynecologic cancer cell panel viability, ATPlite luminescence, 48 h; series mostly up to 57.5 µM
How it was run: as §2

SKOV3 = test: as above; settings: Gynecologic cancer cell panel viability, ATPlite luminescence, 48 h; series mostly up to 57.5 µM
How it was run: as §2

Tov-21-G = test: as above; settings: Gynecologic cancer cell panel viability, ATPlite luminescence, 48 h; series mostly up to 57.5 µM
How it was run: as §2

Tov112D = test: as above; settings: Gynecologic cancer cell panel viability, ATPlite luminescence, 48 h; series mostly up to 57.5 µM
How it was run: as §2

astro = control astrocytes; test: Drug repurposing screens with cells derived from glioblastoma tumor samples (AID 1345199); settings: viability, ATP luminescence, 48 h; series mostly up to 45.9 µM; note: nearly all actives have a fitted effect of over 40% in size; note: potency is the fitted concentration of half-maximal effect; for activity, negative = cell killing: % is set by controls: 0 for no effect and ±100 for the full control effect
How it was run: as §1

CASKI = test: Primary qHTS to identify gynecologic anti-cancer compounds using libraries of approved drugs and bioactive compounds (AID 1345084); settings: Gynecologic cancer cell panel viability, ATPlite luminescence, 48 h; series mostly up to 57.5 µM; note: nearly all actives have a fitted effect of over 55% in size; note: potency is the fitted concentration of half-maximal effect
How it was run: as §2

HeLa = test: as above; settings: Gynecologic cancer cell panel viability, ATPlite luminescence, 48 h; series mostly up to 57.5 µM
How it was run: as §2

PA-1 = test: as above; settings: Gynecologic cancer cell panel viability, ATPlite luminescence, 48 h; series mostly up to 57.5 µM
How it was run: as §2

[2] = target: Nuclear receptor subfamily 1 group I member 2 (Rattus norvegicus) (UniProt Q9R1A7); test: qHTS assay for small molecule activators of the rat pregnane X receptor (rPXR) signaling pathway (AID 651751; call rule not given here; note: 0% is about no effect); settings: rPXR reporter cells, luciferase (One-Glo), 24 h
[3] = qHTS assay for small molecule activators of the human pregnane X receptor (PXR) signaling pathway (AID 720659; call rule not given here; note: 0% is about no effect); settings: DPX-2 HepG2 CYP3A4-luciferase, 24 h; series mostly up to 92.3 µM
[4] = at 45.9 µM (top of the series), tumour line D
[5] = at 45.9 µM (top of the series), tumour line B
[6] = at 46 µM (top of the series), tumour line A
[7] = at 91.6 µM (top of the series), tumour line B

Chain of Nuclear receptor subfamily 1 group I member 2 (Rattus norvegicus) (Q9R1A7 whole entry, looked up): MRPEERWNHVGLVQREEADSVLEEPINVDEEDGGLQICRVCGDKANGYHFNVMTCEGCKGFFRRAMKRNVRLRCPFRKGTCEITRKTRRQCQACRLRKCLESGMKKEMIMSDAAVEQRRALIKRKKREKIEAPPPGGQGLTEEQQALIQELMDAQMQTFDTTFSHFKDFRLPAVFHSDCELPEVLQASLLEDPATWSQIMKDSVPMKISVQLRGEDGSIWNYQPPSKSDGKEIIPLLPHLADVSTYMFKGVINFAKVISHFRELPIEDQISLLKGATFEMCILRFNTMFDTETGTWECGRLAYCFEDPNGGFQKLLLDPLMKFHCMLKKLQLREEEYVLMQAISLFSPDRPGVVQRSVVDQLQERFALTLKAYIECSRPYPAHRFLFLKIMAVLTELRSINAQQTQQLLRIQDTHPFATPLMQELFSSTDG

Cc1nnc2n1-c1ccc(Cl)cc1C(c1ccccc1)=NC2
inactive: activity, negative = cell killing [1, 4] 7.45%

COC1CC(=C(c2cccs2)c2cccs2)C[N+](C)(C)C1 (configuration not stated)
active: Potency (WaGa) 11.9 µM
inactive: Potency (C33A) | outcome (CAOV3) | Potency (Es-2) | outcome (Hek293T) | outcome (JEG-3) | Potency (OV90) | outcome (SKOV3) | Potency (Tov-21-G) | Potency (Tov112D) | Potency (astro)

O=C1OC(CCN2CCCCC2)OC1(c1ccccc1)c1ccccc1 (configuration not stated)
inactive: Potency (C33A) | outcome (CASKI) | Potency (Es-2) | Potency (HeLa) | outcome (Hek293T) | outcome (JEG-3) | Potency (OV90) | Potency (PA-1) | outcome (SKOV3) | Potency (Tov-21-G) | Potency (Tov112D)

COC(=O)C(c1ccccc1)C1CCCCN1 (configuration not stated)
inactive: activity, negative = cell killing [1, 5] -10.4% | activity, negative = cell killing [1, 4] 3.11% | activity, negative = cell killing [1, 6] -16.7% | max response [2] 1.26% and 1.36% | outcome [3]

C[C@]12CCC(=O)C=C1CC[C@@H]1[C@H]3CC[C@](C)(O)[C@@]3(C)CC[C@@H]12
active: Potency (HeLa) 31.6 µM | Potency ([1]; tumour line A) 39.8 µM
inactive: Potency (C33A) | outcome (CAOV3) | Potency (Es-2) | outcome (JEG-3) | Potency (Tov-21-G) | activity, negative = cell killing [1, 7] -15.6%

O=C(O)/C=C\C(=O)O
inactive: activity, negative = cell killing [1, 5] 0.272% | activity, negative = cell killing [1, 4] -6.85% | activity, negative = cell killing [1, 6] -28.3% | activity, negative = cell killing ([1]; at 46.1 µM (top of the series), tumour line C) 3.02%

CC(C)(C)c1ccc(O)cc1
inactive: Potency (C33A) | outcome (CASKI) | Potency (Es-2) | Potency (HeLa) | outcome (Hek293T) | outcome (JEG-3) | Potency (OV90) | Potency (PA-1) | Potency (Tov-21-G) | Potency (Tov112D) | activity, negative = cell killing [1, 5] -7.29% | activity, negative = cell killing [1, 4] 7.61% | activity, negative = cell killing [1, 6] -21%

C[C@]12CCC(=O)C=C1CC[C@@H]1[C@@H]2CC[C@@]2(C)[C@H]1CC[C@]2(C)O
active: Potency (HeLa) 22.4 µM | Potency ([1]; tumour line A) 12.6 µM and 20 µM
inactive: Potency (C33A) | outcome (CAOV3) | outcome (CASKI) | Potency (Es-2) | outcome (Hek293T) | outcome (JEG-3) | Potency (OV90) | Potency (PA-1) | Potency (Tov-21-G) | Potency (Tov112D) | activity, negative = cell killing [1, 5] -4.4% and -14.4% | activity, negative = cell killing [1, 4] -24.9% and -19.8% | Potency (astro)

CC(C)[C@H]1C(=O)N2CCC[C@H]2[C@]2(O)O[C@](NC(=O)[C@@H]3C[C@@H]4c5cccc6[nH]cc(c56)C[C@H]4N(C)C3)(C(C)C)C(=O)N12
active: Potency ([1]; tumour line A) 7.08 µM
inactive: activity, negative = cell killing [1, 5] -21%

Clc1ccc2c(c1)C(c1ccccc1)=NCc1nncn1-2
inactive: activity, negative = cell killing [1, 5] -7.06% | activity, negative = cell killing [1, 4] 3.75%

COP(=S)(OC)SCN1C(=O)c2ccccc2C1=O
inactive: Potency (C33A) | outcome (CAOV3) | outcome (CASKI) | Potency (Es-2) | Potency (HeLa) | outcome (Hek293T) | outcome (JEG-3) | Potency (OV90) | Potency (PA-1) | outcome (SKOV3) | Potency (Tov-21-G) | Potency (Tov112D) | activity, negative = cell killing [1, 5] -19.8% | activity, negative = cell killing [1, 4] -8.89% | Potency (astro) | max response [2] -5.41% | outcome [3]

C[C@]12CC[C@H]3[C@@H](CC[C@@]45O[C@H]4C(O)=C(C#N)C[C@]35C)[C@H]1CC[C@H]2O
inactive: Potency (C33A) | outcome (CAOV3) | outcome (CASKI) | Potency (Es-2) | Potency (HeLa) | outcome (Hek293T) | outcome (JEG-3) | Potency (OV90) | Potency (PA-1) | outcome (SKOV3) | Potency (Tov-21-G) | Potency (Tov112D)

C[C@]12CCC(=O)C=C1CC[C@@H]1[C@@H]2CC[C@]2(C)C(=O)CC[C@@H]12
inactive: Potency (C33A) | outcome (CAOV3) | outcome (CASKI) | Potency (Es-2) | outcome (Hek293T) | outcome (JEG-3) | Potency (OV90) | outcome (SKOV3) | Potency (Tov-21-G) | Potency (Tov112D) | activity, negative = cell killing [1, 5] -22.1% | max response [2] 5.29% and 4.66%
active: Potency ([1]; tumour line A) 10 µM

O=C1Nc2ccc(Cl)cc2C(c2ccccc2)=NC1O (configuration not stated)
inactive: activity, negative = cell killing [1, 5] -7.13% | activity, negative = cell killing [1, 4] -25.5% | activity, negative = cell killing [1, 7] -11.1% | activity, negative = cell killing ([1]; at 91.6 µM (top of the series), tumour line D) -11.5% | Potency (astro)
active: Potency ([1]; tumour line A) 39.8 µM

C[C@@H](N)[C@@H](O)c1ccccc1
inactive: Potency (C33A) | outcome (CAOV3) | outcome (CASKI) | Potency (Es-2) | Potency (HeLa) | outcome (Hek293T) | outcome (JEG-3) | Potency (OV90) | Potency (PA-1) | outcome (SKOV3) | Potency (Tov-21-G) | Potency (Tov112D) | activity, negative = cell killing ([1]; at 21.2 µM (top of the series), tumour line B) -14.5% | activity, negative = cell killing ([1]; at 21.2 µM (top of the series), tumour line D) 16.2% | activity, negative = cell killing ([1]; at 21.3 µM (top of the series), tumour line A) -20.6% | Potency (astro)

C[C@]12CC[C@H]3[C@@H](CCC4=CC(=O)CC[C@@H]43)[C@@H]1CC[C@@H]2OC(=O)CCc1ccco1
active: Potency (HeLa) 3.16 µM | Potency (PA-1) 25.1 µM
inactive: Potency (WaGa) | Potency (C33A) | outcome (CASKI) | Potency (Es-2) | outcome (Hek293T) | outcome (JEG-3) | Potency (OV90) | outcome (SKOV3) | Potency (Tov-21-G) | Potency (Tov112D)

CCCCCN(C)CCC(O)(P(=O)(O)O)P(=O)(O)O
inactive: activity, negative = cell killing [1, 5] -6.41% | activity, negative = cell killing [1, 4] -6.48% | activity, negative = cell killing [1, 6] -14.8% | Potency (astro)
